# Several values for one entry are separate records, joined by “and”; a condition that tells them apart may be missing. Equal entries are not always repeated. The whole screen tested about 5,500 compounds, of which about 2,000 (36%) were called active. Roughly 18% stayed inconclusive and do not appear here. The list shows a part of the results. Values without a mark were called inactive. No stated cut-off is given here; in the data, active means normalized growth mostly below about 0.91 (no sharp cut-off); inconclusive means no clear call, values can overlap the other calls; inactive means mostly above about 0.92.
# Experiment: chemical genetic growth profiling, strain panel (AID 1159580);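 further: tested at 20 µM; growth read once vehicle control cultures reached saturation at 30 °C; 1 = growth at the plate median or of vehicle wells; lower values mean less growth of the strain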
# Conditions: S. cerevisiae deletion strains, growth OD
# [1] = locus YDR150W, strain NUM1, active compounds read low
# [2] = locus YGR229C, strain SMI1, active compounds read low
# [3] = locus YMR263W, strain SAP30, active compounds read low
# [4] = locus YMR307W, strain GAS1, active compounds read low
# [5] = locus YNL153C, strain GIM3, active compounds read low
# [6] = locus YNL322C, strain KRE1, active compounds read low
# [7] = locus YPL055C, strain LGE1, active compounds read low
smiles,measurement,setting,value
CC(C)=CCCC1(C)C=Cc2c(O)c3c(c(CC=C(C)C)c2O1)OC12C(=CC4CC1C(C)(C)OC2(C/C=C(\C)C(N)=O)C4=O)C3=O (centres undefined),normalized growth,"locus YBR021W, strain FUR4, active compounds read low",0.922
same,normalized growth,"locus YBR229C, strain ROT2, active compounds read low",1
same,normalized growth,"locus YCL029C, strain bik1, active compounds read low",0.977
same,normalized growth,"locus YDL035C, strain GPR1, active compounds read low",0.932
same,normalized growth,"locus YDL074C, strain BRE1, active compounds read low",0.899
same,normalized growth,"locus YDL101C, strain DUN1, active compounds read low",0.96
same,normalized growth,"locus YDL134C, strain PPH21, active compounds read low",0.914
same,normalized growth,"locus YDL185W, strain tfp1, active compounds read low",0.996
same,normalized growth,"locus YDL192W, strain arf1, active compounds read low",0.913 (active)
same,normalized growth,"locus YDR101C, strain arx1, active compounds read low",0.958
same,normalized growth,[1],1
same,normalized growth,"locus YDR162C, strain NBP2, active compounds read low",0.92
same,normalized growth,"locus YDR318W, strain mcm21, active compounds read low",0.941
same,normalized growth,"locus YDR388W, active compounds read low",0.96
same,normalized growth,"locus YDR502C, strain sam2, active compounds read low",0.924
same,normalized growth,"locus YEL061C, strain CIN8, active compounds read low",0.967
same,normalized growth,"locus YER110C, active compounds read low",0.999
same,normalized growth,"locus YER155C, strain BEM2, active compounds read low",0.89 (active)
same,normalized growth,"locus YER167W, strain BCK2, active compounds read low",0.965
same,normalized growth,"locus YGL078C, strain dbp3, active compounds read low",0.963
same,normalized growth,"locus YGL086W, strain mad1, active compounds read low",0.947
same,normalized growth,"locus YGL248W, strain PDE1, active compounds read low",0.894
same,normalized growth,"locus YGR135W, strain pre9, active compounds read low",0.923
same,normalized growth,[2],0.761 (active)
same,normalized growth,"locus YGR252W, strain gcn5, active compounds read low",0.856
same,normalized growth,"locus YHR030C, strain SLT2, active compounds read low",0.995 and 0.925
same,normalized growth,"locus YHR079C, strain IRE1 (second series), active compounds read low",0.99
same,normalized growth,"locus YHR079C, strain IRE1, active compounds read low",0.933
same,normalized growth,"locus YHR094C, strain hxt1, active compounds read low",0.995
same,normalized growth,"locus YHR129C, strain ARP1, active compounds read low",0.944
same,normalized growth,"locus YHR200W, strain rpn10, active compounds read low",0.946
same,normalized growth,"locus YIL066C, strain RNR3, active compounds read low",0.878
same,normalized growth,"locus YIL073C, strain SPO22, active compounds read low",0.801
same,normalized growth,"locus YIL125W, strain kgd1, active compounds read low",0.943
same,normalized growth,"locus YIR030C, strain dcg1, active compounds read low",0.959
same,normalized growth,"locus YJL095W, strain BCK1, active compounds read low",0.875 and 0.963
same,normalized growth,"locus YJL134W, strain LCB3, active compounds read low",1
same,normalized growth,"locus YJL168C, strain set2, active compounds read low",0.987
same,normalized growth,"locus YJL187C, strain SWE1 (second series), active compounds read low",0.929
same,normalized growth,"locus YJR043C, strain POL32, active compounds read low",0.981
same,normalized growth,"locus YJR066W, strain TOR1, active compounds read low",0.906
same,normalized growth,"locus YJR075W, strain HOC1, active compounds read low",0.944
same,normalized growth,"locus YKL009W, strain mrt4, active compounds read low",0.931
same,normalized growth,"locus YKL068W, active compounds read low",0.995
same,normalized growth,"locus YKL085W, strain MDH1 (second series), active compounds read low",0.99
same,normalized growth,"locus YKL085W, strain MDH1, active compounds read low",0.99
same,normalized growth,"locus YKL190W, strain CNB1, active compounds read low",0.985
same,normalized growth,"locus YKR001C, strain vps1, active compounds read low",0.842 (active)
same,normalized growth,"locus YLR039C, strain RIC1, active compounds read low",0.898
same,normalized growth,"locus YLR058C, strain SHM2, active compounds read low",0.946
same,normalized growth,"locus YLR102C, strain apc9, active compounds read low",1.01
same,normalized growth,"locus YLR113W, strain HOG1, active compounds read low",0.852 (active)
same,normalized growth,"locus YLR262C, strain YPT6, active compounds read low",0.946
same,normalized growth,"locus YLR268W, strain sec22, active compounds read low",0.896
same,normalized growth,"locus YLR330W, strain CHS5, active compounds read low",0.95
same,normalized growth,"locus YLR342W, strain FKS1 (second series), active compounds read low",0.913
same,normalized growth,"locus YLR371W, strain rom2, active compounds read low",0.989
same,normalized growth,"locus YLR418C, strain cdc73, active compounds read low",0.699 (active)
same,normalized growth,"locus YML016C, strain PPZ1, active compounds read low",0.969
same,normalized growth,"locus YML032C, strain rad52, active compounds read low",0.96
same,normalized growth,"locus YML124C, strain tub3, active compounds read low",0.985
same,normalized growth,"locus YMR078C, strain ctf18, active compounds read low",0.971
same,normalized growth,"locus YMR223W, strain ubp8, active compounds read low",0.95
same,normalized growth,[3],0.968
same,normalized growth,[4],0.833
same,normalized growth,"locus YNL067W, strain RPL9B, active compounds read low",0.951
same,normalized growth,[5],0.958
same,normalized growth,"locus YNL183C, strain NPR1, active compounds read low",0.868
same,normalized growth,"locus YNL233W, strain BNI4, active compounds read low",0.915
same,normalized growth,"locus YNL250W, strain rad50, active compounds read low",0.983
same,normalized growth,"locus YNL271C, strain bni1, active compounds read low",0.993
same,normalized growth,"locus YNL298W, strain CLA4, active compounds read low",0.989
same,normalized growth,"locus YNL307C, strain MCK1, active compounds read low",0.844 (active)
same,normalized growth,[6],0.976
same,normalized growth,"locus YNR052C, strain pop2, active compounds read low",0.981
same,normalized growth,"locus YOL012C, strain htz1",0.568
same,normalized growth,"locus YOL147C, strain pex11, active compounds read low",0.944
same,normalized growth,"locus YOR061W, strain CKA2, active compounds read low",0.963
same,normalized growth,"locus YOR069W, strain VPS5, active compounds read low",0.99
same,normalized growth,"locus YOR136W, strain idh2, active compounds read low",0.98
same,normalized growth,"locus YOR144C, strain elg1, active compounds read low",0.987
same,normalized growth,"locus YOR184W, strain ser1, active compounds read low",0.872 (active)
same,normalized growth,"locus YOR231W, strain MKK1, active compounds read low",0.937
same,normalized growth,"locus YOR316C, strain cot1, active compounds read low",0.995
same,normalized growth,[7],0.866
same,normalized growth,"locus YPL256C, strain CLN2, active compounds read low",0.944
same,normalized growth,"locus YPR119W, strain clb2, active compounds read low",0.989
same,normalized growth,"locus YPR141C, strain kar3, active compounds read low",0.996
same,normalized growth,"locus YPR163C, strain tif3, active compounds read low",0.982
same,normalized growth,"locus YPR167C, strain met16, active compounds read low",0.958
same,normalized growth,"strain wtn01, active compounds read low",0.937
O=C(O)C1CCCN(CCC=C(c2ccccc2)c2ccccc2)C1 (centres undefined),normalized growth,"locus YAL013W, strain DEP1, active compounds read low",1.04
same,normalized growth,"locus YAL040C, strain CLN3, active compounds read low",1.06
same,normalized growth,"locus YCL061C, strain MRC1 (second series), active compounds read low",1.01
same,normalized growth,[1],1.01
same,normalized growth,"locus YDR363W, strain ESC2, active compounds read low",1.02
same,normalized growth,"locus YER002W, strain NOP16, active compounds read low",1
same,normalized growth,"locus YGR078C, strain PAC10, active compounds read low",1.02
same,normalized growth,[2],1.04
same,normalized growth,[3],1.01
same,normalized growth,[4],1.01
same,normalized growth,[5],1.08
same,normalized growth,"locus YNL175C, strain NOP13, active compounds read low",0.999
same,normalized growth,"locus YNL197C, strain WHI3, active compounds read low",1
same,normalized growth,"locus YNL224C, strain SQS1, active compounds read low",0.997
same,normalized growth,[6],1.05
same,normalized growth,"locus YOR083W, strain WHI5 (second series), active compounds read low",1.04
same,normalized growth,[7],1.03
same,normalized growth,"locus YPL241C, strain CIN2, active compounds read low",1.01
